# From PubChem BioAssay (NCATS)
# Unmarked numbers belong to inactive results. Results filed as inconclusive are left out. The source made the active and inactive calls. Unless noted, calls come from the whole dose curve; as a rule, active = well fitted curve in either direction with a large enough effect (not every such curve was filed as active); inconclusive = small, poorly fitted or top-dose-only effect, or another doubt; inactive = flat fitted curve, though single readings scatter.
# Tests used:
# [1] = molecular target: Lysosomal acid glucosylceramidase (Homo sapiens) (UniProt P04062); assay: Glucocerebrosidase-p2 (AID 348; in the data active = potency below about 10 µM; note: potency is the fitted concentration of half-maximal effect); settings: purified GBA, blue fluorogenic substrate, 40 min
# Outline: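 Compounds titrated from 0.6 nM upwards against 0.2 nM enzyme in pH 5.9 citric acid/KH2PO4, taurocholate, tween-20; blue fluorogenic substrate 80 uM, 40 min room temperature, stopped and read Ex 365/Em 440 for AC50.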
# [2] = AP1 Signaling Pathway (AID 357); settings: ME-180 AP-1-bla reporter, EGF-induced, beta-lactamase ratio, 5 h; at 7.69 µM (top of the series) unless noted;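 note: ME-180 reporter cells stimulated with EGF at its EC50 level; % is set by controls: 0 for no effect and ±100 for the full control effect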
# Outline: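 AP-1-bla ME-180 cells, Opti-MEM + 0.5% dialyzed FBS, plated overnight 37 °C. Cpd titration + EC50 EGF, 5 h 37 °C. CCF4 2.5 h RT; ex 405, em 460/530 ratio → %activity, AC50.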
# [3] = molecular target: Cytochrome P450 1A2 (Homo sapiens) (UniProt P05177); assay: p450-cyp1a2 (AID 410; calls by dose curve; note: potency is the fitted concentration of half-maximal effect;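 for activity change, negative = inhibition: -100% = full effect of reference inhibitor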); settings: recombinant CYP1A2, luciferin-ME demethylation, luminescence; series mostly up to 57 µM
# Outline: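 20nM CYP1A2 with 100uM Luciferin-ME (at Km) in 100mM KPO4; compound preincubated 10 min, NADPH regeneration added, 60 min at room temperature. Luciferin quantified by luminescence after detection reagent; normalized to 57 uM furafylline.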
# [4] = molecular target: Glucocorticoid receptor (Homo sapiens) (UniProt P04150); assay: GR-EFC Redistribution (AID 451; calls by dose curve; note: potency is the fitted concentration of half-maximal effect); settings: CHO-K1 GR-EFC translocation, beta-gal luminescence, 2 h
# Outline: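 CHO-K1 cells stably expressing nuclear-localized β-gal enzyme acceptor and GR fused C-terminally to the enzyme donor fragment; ligand-driven nuclear translocation restores β-gal by complementation. Compounds titrated up to 46 uM final, 2 h at 37 °C; luminescence read.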
# [5] = molecular target: 3',5'-cyclic-AMP phosphodiesterase 4B (Homo sapiens) (UniProt Q07343); assay: qHTS Assay for Inhibitors of PDE-IV (AID 607; active = well fitted activation curve with a large enough effect in the main read-out, with a control signal flat, not every such curve was filed as active; note: % of control where 0% means no effect); settings: HEK293 ACTOne CNG channel cells, membrane potential fluorescence; series mostly up to 22.9 µM
# Outline: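 The readout is membrane depolarisation from a cAMP-sensing CNG channel, detected with a potential dye at ex 535/em 590. Cells were HEK293-derived (endogenous PDE-IV) at 1000 cells/well, titrated up to 22.9 uM final.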
# [6] = qHTS Assay for Identification of Small Molecule Agonists for Hypoxia Response Element Signaling Pathway (AID 914; active = well fitted activation curve with a large enough effect in the signal ratio, with a control signal flat, not every such curve was filed as active; the % refers to the signal ratio; note: potency is the fitted concentration of half-maximal effect; for activation: % of control where 0% means no effect); settings: ME-180 HRE-bla reporter, beta-lactamase ratio, CoCl2, 17 h; activation: stronger effect = higher value
# Outline: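 HRE-bla ME-180 cells, overnight plating in Opti-MEM with 0.5% dialyzed FBS; cpd titration + EC50 CoCl2, 17 h, 37 degrees Celsius; CCF4 2.5 h RT; 460/530 nm ratio; AC50.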
# [7] = Primary qHTS for small molecule stabilizers of the endoplasmic reticulum resident proteome: Secreted ER Calcium Modulated Protein (SERCaMP) assay (AID 1508630; active = well fitted curve in the direction sought with a large enough effect; an effect the other way counts as inactive or inconclusive; note: % is set by controls: 0 for no effect and ±100 for the full control effect); settings: SH-SY5Y GLuc-SERCaMP (Gaussia luciferase released on ER calcium loss) secretion, thapsigargin, luminescence; series mostly up to 38.4 µM
# Outline: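 GLuc-SERCaMP-expressing SH-SY5Y cells, pretreated 16 h with compound, are challenged with thapsigargin to empty ER calcium stores; after 4 h, coelenterazine is added directly to the medium and luminescence is imaged.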
# [8] = NFAT Signaling Pathway (AID 444); settings: Jurkat NFAT-bla M1, carbachol, beta-lactamase ratio, 5 h; at 7.69 µM (top of the series) unless noted;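 note: carbachol stimulus at about its EC50 of 1 µM final; % is set by controls: 0 for no effect and ±100 for the full control effect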
# Outline: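 Jurkat cells carrying an NFAT-driven β-lactamase reporter and co-transfected muscarinic M1 receptor were treated with compound plus carbachol (1 uM final, an EC50 level) for 5 h at 37 °C. CCF4 loading followed for 1 h at RT; 460/530 nm ratio gave %activity.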
# [9] = Stat Signaling Pathway (AID 446); settings: ME-180 SIE beta-lactamase reporter, IL-6 stimulated, 5 h; at 7.69 µM (top of the series) unless noted;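 note: ME-180 cervical cancer cells given 40 pM IL-6 alongside compound; SIE-controlled beta-lactamase reporter measured as 460/530 nm FRET emission ratio; % is set by controls: 0 for no effect and ±100 for the full control effect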
# Outline: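 Screening format detects activators and inhibitors alike: ME-180 SIE-bla cells stimulated at 40 pM IL-6 for 5 hrs with compound, then dual-emission beta-lactamase read at 405 nm excitation.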
# [10] = molecular target: Glucocorticoid receptor (Homo sapiens) (UniProt P04150); assay: GR-GFP Redistribution (AID 450;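 active = compounds whose dose series gives a full or clear partial fitted curve of increased nuclear translocation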; note: potency is the fitted concentration of half-maximal effect); settings: U2OS GR-GFP nuclear translocation, laser cytometry, 2 h
# [11] = molecular target: Mitogen-activated protein kinase 10 (Mus musculus) (UniProt Q61831); assay: JNK3 AlphaScreen Assay (AID 530); settings: JNK3 lysate, c-Jun phosphorylation; series mostly up to 57.1 µM
# Outline: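 Inhibitors reduce antibody binding to phosphorylated biotin-cJun, lowering AlphaScreen luminescence. Lysates from HepG2 cells pre-activated by IL-1beta plus TNF-alpha supplied JNK3; compounds were titrated.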
# [12] = molecular target: Ubiquitin carboxyl-terminal hydrolase 1 (Homo sapiens) (UniProt O94782); assay: Inhibitors of USP1/UAF1: Pilot qHTS (AID 504865; active = well fitted curve in the direction sought with a large enough effect; an effect the other way counts as inactive or inconclusive;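 note: rhodamine fluorescence freed from ubiquitin-rhodamine substrate followed over time; top concentration of the series differs between compounds; % is set by controls: 0 for no effect and ±100 for the full control effect; nearly all actives have a fitted effect of over 35% in size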); settings: purified USP1/UAF1, Ub-rhodamine cleavage fluorescence; series mostly up to 54.9 µM
# Outline: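 1nM USP1/UAF1 + cpd, 15 min RT; start w/ Ub-Rho 150nM final; kinetic FL 480/540 nm, 6 reads q60 s. Buffer 50mM HEPES pH 7.8, 0.5mM EDTA, 1mM TCEP, 0.01% Tween-20, 0.1 mg/ml BSA.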
# [13] = molecular target: Cytochrome P450 3A4 (Homo sapiens) (UniProt P08684); assay: qHTS Assay for Activators of Cytochrome P450 3A4 (AID 885; active = well fitted curve in the direction sought with a large enough effect; an effect the other way counts as inactive or inconclusive; note: nearly all actives have a fitted effect of over 65% in size); settings: recombinant CYP3A4, Luciferin-PPXE luminescence, 60 min; series mostly up to 57.1 µM
# Outline: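 Steps: enzyme/substrate mix dispensed; compound added, 10 min RT; NADPH regeneration solution added, 60 min RT; luciferin detection buffer stops reaction; 20 min later luminescence measured.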
# [14] = Confirmation and Secondary Assay for Modulators of Hemoglobin Beta Chain Splicing at IVS2 654 locus (AID 910; active = well fitted curve in the direction sought with a large enough effect; an effect the other way counts as inactive or inconclusive; note: % of control where 0% means no effect); settings: HeLa EGFP-654 splicing reporter, GFP fluorescence, 48 h; series mostly up to 38.3 µM
# Outline: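 HeLa cells stably carrying EGFP interrupted by mutant beta-globin IVS2-654 intron (CMV-driven) were treated with compound for 2 days at 37C; corrected splicing was scored as total peak GFP intensity per well (488 nm excitation, 500-520 nm emission).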
# [15] = Confirmation and Secondary Assay for Modulators of Hemoglobin Beta Chain Splicing at IVS2 705 locus (AID 930; active = well fitted curve in the direction sought with a large enough effect; an effect the other way counts as inactive or inconclusive;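 note: HeLa cells stably expressing the EGFP-705 splicing reporter; GFP fluorescence per well restored by corrected splicing of the IVS2-705 intron in EGFP; % of control where 0% means no effect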); settings: HeLa EGFP-705 splicing reporter, GFP fluorescence, 48 h; series mostly up to 38.3 µM
# Outline: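 Read-out: total peak GFP fluorescence per well (488 nm excitation, 500-520 nm emission) by laser-scanning cytometry. Cells: HeLa EGFP-705 splicing reporter, 2 days compound exposure in Optimem/2% FCS.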
# Chain of Lysosomal acid glucosylceramidase (Homo sapiens) (P04062 whole entry, looked up): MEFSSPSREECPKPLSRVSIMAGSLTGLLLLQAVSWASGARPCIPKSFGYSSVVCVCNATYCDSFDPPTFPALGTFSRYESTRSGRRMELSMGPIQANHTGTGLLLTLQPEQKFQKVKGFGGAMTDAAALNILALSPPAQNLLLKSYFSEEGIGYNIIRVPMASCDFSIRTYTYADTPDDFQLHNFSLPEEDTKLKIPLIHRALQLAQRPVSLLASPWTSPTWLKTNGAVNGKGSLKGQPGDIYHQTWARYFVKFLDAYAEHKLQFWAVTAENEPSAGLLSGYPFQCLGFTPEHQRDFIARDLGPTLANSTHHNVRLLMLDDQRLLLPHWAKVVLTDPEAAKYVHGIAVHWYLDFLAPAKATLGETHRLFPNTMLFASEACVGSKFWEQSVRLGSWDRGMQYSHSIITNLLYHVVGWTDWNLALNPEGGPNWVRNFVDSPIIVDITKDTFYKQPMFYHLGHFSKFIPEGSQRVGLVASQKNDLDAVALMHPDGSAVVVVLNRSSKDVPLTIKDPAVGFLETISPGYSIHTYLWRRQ
# Chain of 3',5'-cyclic-AMP phosphodiesterase 4B (Homo sapiens) (Q07343 whole entry, looked up): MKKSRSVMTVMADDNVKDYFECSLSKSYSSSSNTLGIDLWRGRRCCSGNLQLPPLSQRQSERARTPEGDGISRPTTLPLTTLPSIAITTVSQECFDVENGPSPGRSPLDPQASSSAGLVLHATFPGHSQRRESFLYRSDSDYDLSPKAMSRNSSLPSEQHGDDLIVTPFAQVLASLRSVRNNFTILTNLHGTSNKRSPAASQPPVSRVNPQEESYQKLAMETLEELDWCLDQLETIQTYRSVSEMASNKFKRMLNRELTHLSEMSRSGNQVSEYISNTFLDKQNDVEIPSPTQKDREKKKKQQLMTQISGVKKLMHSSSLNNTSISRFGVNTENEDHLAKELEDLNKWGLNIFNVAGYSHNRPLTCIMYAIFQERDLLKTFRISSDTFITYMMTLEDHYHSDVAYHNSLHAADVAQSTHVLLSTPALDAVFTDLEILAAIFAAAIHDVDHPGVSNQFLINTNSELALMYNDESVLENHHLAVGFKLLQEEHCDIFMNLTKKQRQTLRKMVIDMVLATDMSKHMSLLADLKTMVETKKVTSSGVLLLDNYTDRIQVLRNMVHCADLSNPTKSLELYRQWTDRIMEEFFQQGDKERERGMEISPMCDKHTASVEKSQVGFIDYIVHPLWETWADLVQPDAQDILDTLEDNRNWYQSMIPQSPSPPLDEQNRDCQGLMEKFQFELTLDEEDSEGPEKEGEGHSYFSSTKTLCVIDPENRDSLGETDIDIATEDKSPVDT
# Chain of Cytochrome P450 1A2 (Homo sapiens) (P05177 whole entry, looked up): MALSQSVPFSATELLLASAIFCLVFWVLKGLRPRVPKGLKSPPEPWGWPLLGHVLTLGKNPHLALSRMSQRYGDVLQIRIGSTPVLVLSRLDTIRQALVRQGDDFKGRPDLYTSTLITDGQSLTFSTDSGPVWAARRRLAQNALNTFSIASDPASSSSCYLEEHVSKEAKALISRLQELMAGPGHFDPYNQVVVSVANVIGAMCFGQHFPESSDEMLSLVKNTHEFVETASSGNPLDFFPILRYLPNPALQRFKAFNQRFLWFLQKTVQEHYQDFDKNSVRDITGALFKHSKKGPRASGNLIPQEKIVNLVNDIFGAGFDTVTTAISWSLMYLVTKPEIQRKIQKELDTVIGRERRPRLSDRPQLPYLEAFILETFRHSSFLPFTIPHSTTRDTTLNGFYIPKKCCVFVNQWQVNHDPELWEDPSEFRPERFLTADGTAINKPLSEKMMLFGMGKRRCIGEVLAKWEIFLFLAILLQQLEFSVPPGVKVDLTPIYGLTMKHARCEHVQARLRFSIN
# Chain of Cytochrome P450 3A4 (Homo sapiens) (P08684 whole entry, looked up): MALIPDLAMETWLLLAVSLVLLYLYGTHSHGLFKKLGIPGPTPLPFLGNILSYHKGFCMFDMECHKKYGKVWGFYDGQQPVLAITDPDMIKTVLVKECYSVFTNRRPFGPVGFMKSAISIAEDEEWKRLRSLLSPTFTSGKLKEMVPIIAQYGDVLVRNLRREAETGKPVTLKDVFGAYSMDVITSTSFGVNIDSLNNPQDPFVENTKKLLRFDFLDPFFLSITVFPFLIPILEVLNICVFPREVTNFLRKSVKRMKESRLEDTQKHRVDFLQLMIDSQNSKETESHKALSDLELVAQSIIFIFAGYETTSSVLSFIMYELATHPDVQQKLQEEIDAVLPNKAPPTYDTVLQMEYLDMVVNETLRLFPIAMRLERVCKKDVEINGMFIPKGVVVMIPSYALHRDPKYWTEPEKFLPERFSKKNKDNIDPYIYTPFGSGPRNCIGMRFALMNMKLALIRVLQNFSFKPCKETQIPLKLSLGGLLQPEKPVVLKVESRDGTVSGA
# Chain of Glucocorticoid receptor (Homo sapiens) (P04150 whole entry, looked up, the tested form may be a part): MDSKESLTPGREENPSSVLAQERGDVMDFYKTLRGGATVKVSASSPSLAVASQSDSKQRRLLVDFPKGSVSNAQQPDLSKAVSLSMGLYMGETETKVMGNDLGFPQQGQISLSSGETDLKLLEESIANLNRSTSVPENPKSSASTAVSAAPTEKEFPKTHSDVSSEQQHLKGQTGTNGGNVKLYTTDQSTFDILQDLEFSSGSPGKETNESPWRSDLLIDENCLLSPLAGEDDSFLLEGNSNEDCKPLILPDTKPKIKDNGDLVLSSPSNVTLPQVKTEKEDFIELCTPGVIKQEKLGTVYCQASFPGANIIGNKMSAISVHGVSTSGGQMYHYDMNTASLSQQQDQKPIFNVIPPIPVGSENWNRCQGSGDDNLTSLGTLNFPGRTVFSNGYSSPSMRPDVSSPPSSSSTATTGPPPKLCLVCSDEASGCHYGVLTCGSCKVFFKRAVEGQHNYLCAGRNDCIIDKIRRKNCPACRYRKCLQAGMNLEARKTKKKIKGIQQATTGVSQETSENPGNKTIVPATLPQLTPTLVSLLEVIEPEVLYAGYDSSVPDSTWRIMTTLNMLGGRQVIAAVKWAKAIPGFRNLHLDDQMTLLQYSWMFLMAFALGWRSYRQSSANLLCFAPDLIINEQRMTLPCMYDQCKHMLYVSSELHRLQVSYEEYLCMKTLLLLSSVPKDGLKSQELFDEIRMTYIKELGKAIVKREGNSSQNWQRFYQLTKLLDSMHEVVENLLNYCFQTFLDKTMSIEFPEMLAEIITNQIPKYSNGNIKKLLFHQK
# Chain of Ubiquitin carboxyl-terminal hydrolase 1 (Homo sapiens) (O94782 whole entry, looked up): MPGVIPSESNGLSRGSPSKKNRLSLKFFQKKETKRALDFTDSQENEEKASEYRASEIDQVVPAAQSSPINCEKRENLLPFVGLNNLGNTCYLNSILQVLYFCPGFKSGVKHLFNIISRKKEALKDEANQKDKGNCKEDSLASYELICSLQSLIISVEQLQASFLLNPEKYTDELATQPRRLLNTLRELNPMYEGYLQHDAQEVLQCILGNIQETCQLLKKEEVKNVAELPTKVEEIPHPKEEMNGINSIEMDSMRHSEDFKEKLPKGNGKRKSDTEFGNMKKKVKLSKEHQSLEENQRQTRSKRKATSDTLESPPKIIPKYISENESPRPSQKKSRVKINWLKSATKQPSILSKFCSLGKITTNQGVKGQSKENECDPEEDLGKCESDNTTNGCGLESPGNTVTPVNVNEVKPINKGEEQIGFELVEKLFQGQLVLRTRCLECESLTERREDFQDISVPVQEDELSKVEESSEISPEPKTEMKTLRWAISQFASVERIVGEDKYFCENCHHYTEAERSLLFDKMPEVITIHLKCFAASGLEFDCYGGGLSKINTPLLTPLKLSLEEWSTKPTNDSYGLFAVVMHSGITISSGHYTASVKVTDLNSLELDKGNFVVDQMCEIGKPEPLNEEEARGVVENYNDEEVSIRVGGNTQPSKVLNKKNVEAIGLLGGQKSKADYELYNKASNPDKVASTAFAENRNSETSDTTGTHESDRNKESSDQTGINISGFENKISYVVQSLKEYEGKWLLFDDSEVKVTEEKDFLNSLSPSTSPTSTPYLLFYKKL
SMILES,Potency [1],"activity change, negative = inhibition [2]",Potency [3],Potency [4],Potency [5],Potency [6],outcome [7],"activity change, negative = inhibition [8]","activity, negative = inhibition [9]",Potency [10],Potency [11],Potency [12],Potency [13],Potency [14],outcome [15],activation [6]
Cn1c(=O)c(-c2cccs2)nc2cnc(Oc3ccccc3)nc21,> 11.4 µM,12.2%,7.94 µM (active),> 46 µM,inactive,3.16 µM (active),inactive,–,–,–,–,–,–,–,–,–
N#Cc1cccc(-c2nc3cnc(Nc4ccccc4)nc3n(C[C@H]3CCCO3)c2=O)c1,> 11.4 µM,-18.6%,–,> 46 µM,inactive,–,inactive,-9.05%,-7.94%,> 9.22 µM,inactive,–,–,–,–,–
COc1ncc2nc(CCc3ccccc3)c(=O)n(Cc3cccs3)c2n1,> 11.4 µM,-2.76%,–,> 46 µM,–,–,inactive,-5.02%,-3.9%,> 9.22 µM,inactive,–,–,–,–,–
c1cncc(CNc2ccnc(-c3cccnc3)n2)c1,> 11.4 µM,8.01%,–,> 46 µM,inactive,–,inactive,10.2%,8.94%,> 46 µM,inactive,inactive,–,–,–,–
O=C(c1cc(C(F)(F)F)cc(C(F)(F)F)c1)N1CCC2(CCCN(Cc3ccncc3)C2)CC1,> 11.4 µM,7.96%,inactive,> 46 µM,inactive,–,inactive,–,-3.11%,–,inactive,–,inactive,–,–,–
O=C(c1ccco1)N1CCC2(CCCN(c3ccccn3)C2)CC1,> 11.4 µM,-0.937%,10 µM (active),> 46 µM,inactive,–,inactive,–,-3.59%,–,inactive,–,inactive,–,–,–
CN(Cc1ccco1)c1ccnc(-c2ccoc2)n1,> 11.4 µM,12%,–,> 46 µM,inactive,–,inactive,-2.04%,-14.2%,> 46 µM,inactive,inactive,–,inactive,inactive,–
COc1ncc2nc(-c3ccc(F)cc3)c(=O)n(CCC#N)c2n1,> 11.4 µM,13.2%,–,> 46 µM,inactive,–,inactive,-5.63%,-0.246%,> 9.22 µM,inactive,–,–,–,–,–
Cc1cnc(CNc2ncnc3ccc(-c4ccccc4C#N)cc23)cn1,> 11.4 µM,9.76%,–,> 46 µM,inactive,–,inactive,0.584%,-10.7%,> 46 µM,inactive,–,–,inactive,inactive,–
COc1ncc2nc(-c3ccc(F)cc3)c(=O)n(C[C@H]3CCCO3)c2n1,> 11.4 µM,3.08%,–,> 46 µM,inactive,–,inactive,-6.14%,-1.31%,> 9.22 µM,inactive,–,–,–,–,–
O=C(Nc1cccc(F)c1)N1CCCC2(CCN(C(=O)c3csnn3)CC2)C1,> 11.4 µM,-12.3%,–,> 46 µM,inactive,–,inactive,-19.5%,-9.38%,–,inactive,–,–,–,–,–
COc1ccc(Oc2ncc3nc(C)c(=O)n(C4CC4)c3n2)cc1,> 11.4 µM,-0.17%,–,> 46 µM,inactive,–,inactive,-5.38%,-4.78%,> 9.22 µM,inactive,–,–,–,–,-6.35%
Cc1nc2cnc(OCc3ccccc3)nc2n(CCC#N)c1=O,> 11.4 µM,2.98%,–,> 46 µM,–,–,inactive,-3.58%,-1.87%,> 9.22 µM,inactive,–,inactive,–,–,–
COc1ccc(C(=O)N2CCC[C@@]3(CCN(Cc4nccs4)C3)C2)cc1,> 11.4 µM,-5.52%,–,> 46 µM,inactive,–,inactive,-6.27%,-1.52%,–,inactive,–,–,–,–,–
COCCn1c(=O)c(-c2cc(F)cc(F)c2)nc2cnc(OCc3ccccc3)nc21,> 11.4 µM,8.07%,–,> 46 µM,inactive,–,inactive,-6.33%,-6.5%,> 9.22 µM,inactive,–,–,–,–,–
N#Cc1ccc(CN2CC3(CCN(C(=O)c4csnn4)CC3)C2)cc1,> 11.4 µM,-0.499%,–,> 46 µM,inactive,–,inactive,-22.3%,5.17%,–,inactive,–,–,–,–,–
